Columns and labels:
[1] = biological target: T1, Serine/threonine-protein kinase TBK1 (Homo sapiens) (UniProt Q9UHD2); conditions: at 10 µM
T1 sequence (whole entry): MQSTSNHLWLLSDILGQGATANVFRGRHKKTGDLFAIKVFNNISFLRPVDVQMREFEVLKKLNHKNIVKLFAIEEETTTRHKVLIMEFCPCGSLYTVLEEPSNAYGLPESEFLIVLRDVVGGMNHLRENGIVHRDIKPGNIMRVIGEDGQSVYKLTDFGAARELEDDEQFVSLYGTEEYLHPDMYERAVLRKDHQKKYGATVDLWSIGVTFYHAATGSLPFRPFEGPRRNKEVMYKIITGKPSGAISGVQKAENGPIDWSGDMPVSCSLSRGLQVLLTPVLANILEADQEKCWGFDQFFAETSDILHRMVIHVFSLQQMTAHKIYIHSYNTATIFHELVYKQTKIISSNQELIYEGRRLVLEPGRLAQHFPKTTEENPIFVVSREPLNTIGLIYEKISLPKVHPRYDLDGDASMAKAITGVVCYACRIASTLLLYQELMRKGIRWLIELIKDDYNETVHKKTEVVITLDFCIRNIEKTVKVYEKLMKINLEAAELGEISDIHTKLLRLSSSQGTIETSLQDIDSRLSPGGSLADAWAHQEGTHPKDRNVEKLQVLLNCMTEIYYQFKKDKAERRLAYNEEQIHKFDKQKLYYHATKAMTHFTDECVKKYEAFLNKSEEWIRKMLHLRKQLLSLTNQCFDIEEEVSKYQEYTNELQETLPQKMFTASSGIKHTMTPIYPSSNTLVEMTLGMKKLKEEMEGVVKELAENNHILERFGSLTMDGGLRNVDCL

[2] = biological target: T2, TGF-beta receptor type-1 (Homo sapiens) (UniProt P36897); conditions: at 1 µM
T2 sequence (whole entry): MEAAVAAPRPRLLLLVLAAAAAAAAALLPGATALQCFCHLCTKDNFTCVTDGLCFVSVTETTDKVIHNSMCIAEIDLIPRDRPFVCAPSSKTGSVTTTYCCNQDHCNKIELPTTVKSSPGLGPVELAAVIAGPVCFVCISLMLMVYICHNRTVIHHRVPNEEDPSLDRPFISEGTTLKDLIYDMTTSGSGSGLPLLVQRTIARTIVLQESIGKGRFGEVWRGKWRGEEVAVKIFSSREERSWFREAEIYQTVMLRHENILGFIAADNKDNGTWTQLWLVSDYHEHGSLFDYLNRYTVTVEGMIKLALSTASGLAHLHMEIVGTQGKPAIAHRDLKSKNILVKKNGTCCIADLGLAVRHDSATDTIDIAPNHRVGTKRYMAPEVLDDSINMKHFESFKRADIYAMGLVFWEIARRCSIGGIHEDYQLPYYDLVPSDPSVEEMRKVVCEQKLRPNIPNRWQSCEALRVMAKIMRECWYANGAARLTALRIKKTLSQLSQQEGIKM

[3] = biological target: T2, TGF-beta receptor type-1 (Homo sapiens); conditions: at 10 µM
[4] = biological target: Insulin-like growth factor 1 receptor (Homo sapiens) (UniProt P08069); conditions: at 1 µM
Sequence of Insulin-like growth factor 1 receptor (Homo sapiens) (P08069 31-736 limits assumed): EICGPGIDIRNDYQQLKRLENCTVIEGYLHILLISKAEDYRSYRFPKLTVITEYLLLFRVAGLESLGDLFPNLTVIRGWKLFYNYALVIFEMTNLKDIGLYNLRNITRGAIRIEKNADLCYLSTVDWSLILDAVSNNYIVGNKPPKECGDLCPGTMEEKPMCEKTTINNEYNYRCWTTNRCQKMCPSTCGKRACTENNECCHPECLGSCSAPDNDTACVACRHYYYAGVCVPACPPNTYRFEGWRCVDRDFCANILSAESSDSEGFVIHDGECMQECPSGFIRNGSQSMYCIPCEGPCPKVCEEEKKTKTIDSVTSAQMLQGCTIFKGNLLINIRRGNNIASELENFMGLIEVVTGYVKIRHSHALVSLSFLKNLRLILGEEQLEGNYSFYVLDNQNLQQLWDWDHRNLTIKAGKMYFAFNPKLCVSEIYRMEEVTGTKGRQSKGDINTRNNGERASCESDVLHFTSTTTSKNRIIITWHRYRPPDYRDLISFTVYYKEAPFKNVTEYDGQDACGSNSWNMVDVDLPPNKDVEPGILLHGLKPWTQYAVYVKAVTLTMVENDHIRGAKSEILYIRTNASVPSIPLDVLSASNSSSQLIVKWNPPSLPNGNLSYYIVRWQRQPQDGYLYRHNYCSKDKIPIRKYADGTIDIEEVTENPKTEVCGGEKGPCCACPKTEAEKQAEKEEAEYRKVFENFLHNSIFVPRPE
Sequence of Insulin-like growth factor 1 receptor (Homo sapiens) (P08069 741-1367 limits assumed): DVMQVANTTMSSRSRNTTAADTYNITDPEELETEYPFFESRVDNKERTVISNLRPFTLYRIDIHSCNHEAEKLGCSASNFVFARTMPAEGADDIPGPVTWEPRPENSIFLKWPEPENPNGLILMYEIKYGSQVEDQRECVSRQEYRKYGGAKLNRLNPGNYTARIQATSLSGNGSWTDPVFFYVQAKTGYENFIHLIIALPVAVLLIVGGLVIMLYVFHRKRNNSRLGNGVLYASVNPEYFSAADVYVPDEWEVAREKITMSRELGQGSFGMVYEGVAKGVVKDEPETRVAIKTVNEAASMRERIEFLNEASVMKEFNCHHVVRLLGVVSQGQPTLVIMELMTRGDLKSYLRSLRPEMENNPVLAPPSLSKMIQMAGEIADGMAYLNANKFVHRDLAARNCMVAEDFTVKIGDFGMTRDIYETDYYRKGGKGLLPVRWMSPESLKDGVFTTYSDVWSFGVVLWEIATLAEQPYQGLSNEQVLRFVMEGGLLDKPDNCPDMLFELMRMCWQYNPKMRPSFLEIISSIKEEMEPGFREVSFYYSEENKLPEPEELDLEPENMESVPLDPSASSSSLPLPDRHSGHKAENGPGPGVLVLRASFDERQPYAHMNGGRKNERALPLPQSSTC

[5] = biological target: Insulin-like growth factor 1 receptor (Homo sapiens) (UniProt P08069); conditions: at 10 µM
[6] = biological target: T3, Inhibitor of nuclear factor kappa-B kinase subunit alpha (Homo sapiens) (UniProt O15111); conditions: at 1 µM
T3 sequence (whole entry): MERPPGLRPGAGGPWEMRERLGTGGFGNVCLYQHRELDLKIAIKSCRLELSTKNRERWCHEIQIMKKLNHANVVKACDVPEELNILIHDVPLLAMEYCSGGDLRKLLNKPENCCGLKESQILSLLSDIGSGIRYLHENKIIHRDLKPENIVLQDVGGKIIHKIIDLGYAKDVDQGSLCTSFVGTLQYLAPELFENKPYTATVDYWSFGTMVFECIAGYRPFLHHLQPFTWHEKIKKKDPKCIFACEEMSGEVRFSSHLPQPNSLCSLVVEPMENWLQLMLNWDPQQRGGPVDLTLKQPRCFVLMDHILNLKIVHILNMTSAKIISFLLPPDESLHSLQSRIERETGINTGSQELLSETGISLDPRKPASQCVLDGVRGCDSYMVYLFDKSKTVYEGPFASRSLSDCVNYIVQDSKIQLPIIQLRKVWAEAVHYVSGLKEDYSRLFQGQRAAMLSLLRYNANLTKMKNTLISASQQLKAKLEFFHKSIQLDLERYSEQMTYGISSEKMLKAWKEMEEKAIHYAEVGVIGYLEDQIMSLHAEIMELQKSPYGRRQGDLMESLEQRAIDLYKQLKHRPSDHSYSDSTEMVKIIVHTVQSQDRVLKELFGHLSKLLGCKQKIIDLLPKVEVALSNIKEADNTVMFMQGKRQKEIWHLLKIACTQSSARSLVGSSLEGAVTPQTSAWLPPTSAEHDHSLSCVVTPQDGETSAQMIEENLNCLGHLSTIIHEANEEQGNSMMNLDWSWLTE

[7] = biological target: T3, Inhibitor of nuclear factor kappa-B kinase subunit alpha (Homo sapiens); conditions: at 10 µM
[8] = biological target: T4, Inhibitor of nuclear factor kappa-B kinase subunit beta (Homo sapiens) (UniProt O14920); conditions: at 1 µM
T4 sequence (whole entry): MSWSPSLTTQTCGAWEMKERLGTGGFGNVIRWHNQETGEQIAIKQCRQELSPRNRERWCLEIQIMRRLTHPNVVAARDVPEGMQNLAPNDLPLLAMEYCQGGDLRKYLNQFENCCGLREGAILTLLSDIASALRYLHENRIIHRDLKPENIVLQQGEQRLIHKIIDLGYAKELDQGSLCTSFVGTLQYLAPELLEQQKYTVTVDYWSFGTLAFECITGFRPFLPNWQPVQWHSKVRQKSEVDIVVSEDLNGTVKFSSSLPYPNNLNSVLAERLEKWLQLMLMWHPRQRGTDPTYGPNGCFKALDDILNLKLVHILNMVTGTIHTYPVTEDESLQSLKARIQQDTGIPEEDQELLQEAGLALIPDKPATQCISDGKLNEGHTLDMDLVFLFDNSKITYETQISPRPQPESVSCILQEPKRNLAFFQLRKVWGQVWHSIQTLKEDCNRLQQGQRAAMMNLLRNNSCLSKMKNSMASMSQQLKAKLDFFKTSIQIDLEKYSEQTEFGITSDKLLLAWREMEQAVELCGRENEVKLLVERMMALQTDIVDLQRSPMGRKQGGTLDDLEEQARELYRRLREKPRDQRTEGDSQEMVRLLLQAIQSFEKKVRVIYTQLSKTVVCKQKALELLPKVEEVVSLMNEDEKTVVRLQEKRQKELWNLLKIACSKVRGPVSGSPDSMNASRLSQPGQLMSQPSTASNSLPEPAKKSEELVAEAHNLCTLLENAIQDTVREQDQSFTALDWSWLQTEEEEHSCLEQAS

[9] = biological target: T4, Inhibitor of nuclear factor kappa-B kinase subunit beta (Homo sapiens); conditions: at 10 µM
[10] = biological target: Insulin receptor (Homo sapiens) (UniProt P06213); conditions: at 1 µM
Sequence of Insulin receptor (Homo sapiens) (P06213 28-758 limits assumed): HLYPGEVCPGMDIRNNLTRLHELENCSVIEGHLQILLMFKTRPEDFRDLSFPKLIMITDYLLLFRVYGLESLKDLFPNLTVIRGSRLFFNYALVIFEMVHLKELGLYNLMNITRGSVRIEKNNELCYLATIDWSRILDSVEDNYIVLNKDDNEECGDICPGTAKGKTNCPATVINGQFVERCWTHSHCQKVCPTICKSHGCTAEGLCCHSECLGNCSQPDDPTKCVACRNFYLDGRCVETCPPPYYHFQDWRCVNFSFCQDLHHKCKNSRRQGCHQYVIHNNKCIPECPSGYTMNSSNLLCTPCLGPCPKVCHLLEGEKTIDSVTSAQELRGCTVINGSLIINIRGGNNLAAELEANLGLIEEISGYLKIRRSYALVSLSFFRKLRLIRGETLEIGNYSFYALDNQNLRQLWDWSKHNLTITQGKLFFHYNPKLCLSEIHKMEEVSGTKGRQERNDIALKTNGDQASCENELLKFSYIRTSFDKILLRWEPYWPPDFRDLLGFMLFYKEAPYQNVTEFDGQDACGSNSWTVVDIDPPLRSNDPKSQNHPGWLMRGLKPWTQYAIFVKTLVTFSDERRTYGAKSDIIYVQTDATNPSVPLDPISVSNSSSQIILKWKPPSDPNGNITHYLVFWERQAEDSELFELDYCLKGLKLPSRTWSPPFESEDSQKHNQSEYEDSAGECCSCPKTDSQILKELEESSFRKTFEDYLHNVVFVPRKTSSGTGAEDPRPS
Sequence of Insulin receptor (Homo sapiens) (P06213 763-1382 limits assumed): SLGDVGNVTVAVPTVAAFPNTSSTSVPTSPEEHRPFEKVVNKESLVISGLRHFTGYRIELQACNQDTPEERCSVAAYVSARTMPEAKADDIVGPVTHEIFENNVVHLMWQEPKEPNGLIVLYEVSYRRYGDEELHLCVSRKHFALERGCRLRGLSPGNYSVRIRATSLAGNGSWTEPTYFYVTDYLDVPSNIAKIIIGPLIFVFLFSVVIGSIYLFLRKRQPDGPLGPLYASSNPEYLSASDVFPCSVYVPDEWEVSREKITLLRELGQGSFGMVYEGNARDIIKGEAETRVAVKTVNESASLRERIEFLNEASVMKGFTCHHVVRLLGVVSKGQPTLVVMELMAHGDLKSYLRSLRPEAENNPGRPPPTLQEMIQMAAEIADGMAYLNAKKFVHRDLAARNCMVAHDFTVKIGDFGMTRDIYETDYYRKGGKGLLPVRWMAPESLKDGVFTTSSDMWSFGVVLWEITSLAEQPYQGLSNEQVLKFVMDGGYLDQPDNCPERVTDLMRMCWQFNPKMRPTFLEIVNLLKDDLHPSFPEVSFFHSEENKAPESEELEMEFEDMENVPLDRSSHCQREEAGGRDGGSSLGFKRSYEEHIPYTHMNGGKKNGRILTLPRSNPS

Compound	residual activity [1] [%]	residual activity [2] [%]	residual activity [3] [%]	residual activity [4] [%]	residual activity [5] [%]	residual activity [6] [%]	residual activity [7] [%]	residual activity [8] [%]	residual activity [9] [%]	residual activity [10] [%]
COc1cccc(-c2cc(=O)c3ccccc3o2)c1N	95	104	93	93	97	105	97	125	109	109
Cc1nc2cc3nc(-c4cccs4)cnc3cc2n1C	87	98	118	115	106	125	106	106	106	117
Cc1cc2ncc(-c3ccccc3)nc2cc1C	73	100	91	99	101	105	109	101	99	–
c1ccc(-c2n[nH]c3c2oc2ccccc23)cc1	55	82	88	–	–	97	88	–	–	–
N#Cc1cnc2cnc(NCc3cccnc3)cc2c1Nc1ccc(F)c(Cl)c1	2	126	123	–	–	74	58	84	74	136
CC(=O)c1ccc(N2CCOCC2)cc1O	70	83	90	–	–	–	–	104	102	–
COc1cc2ncnc(Nc3ccc(Oc4ccccc4)cc3)c2cc1OC	57	99	98	110	89	117	101	103	122	110
O=C1Nc2ccc(Br)cc2/C1=C\c1cc2c([nH]1)CCCC2	65	–	–	–	–	102	115	–	–	–
COc1cc2ncnc(N3CCN(C(=O)Nc4ccc(Oc5ccccc5)cc4)CC3)c2cc1OC	53	80	76	–	–	103	–	113	115	115
Cn1cnc2cc3c(Nc4cccc(Br)c4)ncnc3cc21	63	86	85	109	90	92	104	95	94	102
Cc1cncc2cccc(S(=O)(=O)N3CCCN(C(=O)CN)C[C@H]3C)c12	55	78	86	–	–	93	–	–	–	–
O=C1NC(=O)/C(=C\c2ccc3nccnc3c2)S1	27	92	75	105	89	100	54	102	69	107
c1ccc(-c2n[nH]cc2-c2ccnc3ccccc23)nc1	66	6	0	99	82	–	–	–	–	108
CO[C@@H]1[C@H](N(C)C(=O)c2ccccc2)C[C@H]2O[C@]1(C)n1c3ccccc3c3c4c(c5c6ccccc6n2c5c31)C(=O)NC4	1	85	–	92	84	101	91	–	84	87
O=C1c2ccccc2-[n+]2ccc3c([nH]c4ccccc43)c21	53	81	78	86	92	108	108	113	97	84
CO[C@H]1C[C@@H]2CC[C@@H](C)[C@@](O)(O2)C(=O)C(=O)N2CCCC[C@H]2C(=O)O[C@H]([C@H](C)C[C@@H]2CC[C@@H](O)[C@H](OC)C2)CC(=O)[C@H](C)/C=C(\C)[C@@H](O)[C@@H](OC)C(=O)[C@H](C)C[C@H](C)/C=C/C=C/C=C/1C	55	82	78	96	74	121	148	104	124	107
C[C@@H](N)[C@H]1CC[C@H](C(=O)Nc2ccncc2)CC1	99	113	105	115	105	136	64	87	77	100
CN(C)c1ccc(/C=C2\C(=O)Nc3ccccc32)cc1	45	93	98	105	103	102	120	112	93	99
Cc1ccc(NC2=CC(=O)c3sc(C)nc3C2=O)cc1	74	90	83	95	92	107	103	106	98	95

Source: ChEMBL document CHEMBL2218924, “A broad activity screen in support of a chemogenomic map for kinase signalling research and drug discovery” (Biochem J, 2013)
